Test results published in PubChem BioAssay (EPA / NIEHS).
Where “and” joins values, the source holds several entries; their conditions need not be identical. Equal values may be shown once. A structure can be active in one record and inactive in another. Calls of active or inactive are those of the source. The calls were made as follows: active = hit-call score of the fitted dose curve at least 0.9, where 1 is the maximum; inactive = score below 0.9.

Test: ATG_MRE_CIS: Attagene CIS-FACTORIAL HepG2 Assay for human Metal Responsive Element (MRE) (AID 2282954)
Conditions: HepG2 MRE cis-reporter transcription, Attagene multiplex; actives raise or lower the signal
Description: ATG_CIS is a cell-based, multiplexed-readout assay that uses HepG2, a human liver cell line, with measurements taken at 24 hours after chemical dosing in a 24-well plate.ATG_MRE_CIS is one of 52 assay component(s) measured or calculated from the ATG_CIS assay. It is designed to make measurements of mRNA induction, a form of inducible reporter, as detected with fluorescence intensity signals by Reverse transcription polymerase chain reaction (RT-PCR) and Capillary electrophoresis technology.Data from the assay component ATG_MRE_CIS was analyzed into 1 assay endpoint. This assay endpoint, ATG_MRE_CIS, was analyzed with bidirectional fitting relative to DMSO as the negative control and baseline of activity. Using a type of inducible reporter, measures of mRNA for gain or loss-of-signal activity can be used to understand the reporter gene at the transcription factor-level as they relate to the gene MTF1. Furthermore, this assay endpoint can be referred to as a primary readout, because this assay has produced multiple assay endpoints where this one serves a reporter gene function. To generalize the intended target to other relatable targets, this assay endpoint is annotated to the dna binding intended target family, where the subfamily is zinc finger.
Human liver HepG2 cells are transiently transfected with multiple reporter transcription units (MRTUs) in 6-well plates using FuGene 6 reagent (Roche; 3 ml FuGene/1 mg DNA). The MRTU constructs are regulated by a cis-regulating element (promoter). […] A major difference between the CIS and TRANS system is that in CIS activities of endogenous TFs are measured, whereas the TRANS assay evaluates changes in activities of exogenous, chimeric NR-Gal4 proteins. […] At the end of 24 hour incubation, total RNA was isolated using TriZol reagent (Invitrogen). The isolated RNA is then reverse-transcribed using oligo(dT) primer and Mo-MLV reverse transcriptase (Invitrogen) with DNAse I (Ambion) treatment for 30 min. The one-tenth of the produced cDNA was amplified by PCR using Taq DNA polymerase (Invitrogen) and two reporter sequence-specific primers. The PCR products were fluorescently labeled by primer extension with 6-arboxyfluorescein (6-FAM) 5'-labeled reporter sequence-specific primer (2 min at 95 C, 20 s at 68 C and 10 min at 72 C) and these products were digested with 5U of HpaI (New England Biolabs) for 2h at 37 C. The fragments were purified using Qiaquick PCR columns (Qiagen), analyzed on an ABI 3130xL genetic analyzer (Applied Biosystems) with peak positions identified by using a set of X-rhodamine (ROX)-labeled MapMarker1000 molecular weight standards (BioVentures). The raw capillary electrophoresis data was processed using Attagraph software (Attagene).

| SMILES | AC50 | outcome |
| --- | --- | --- |
| CC(=O)C1=C(C)[C@@H]2C[C@@]3(C1)[C@H](C)CC[C@H]3C2(C)C | 146 µM (active) | – |
| Cc1ccncc1 | – | inactive |
| COc1ccc(N)c(C)c1 | – | inactive |
| CC(C)(C)C1CCC(O)CC1 (stereo not given) | – | inactive |
| NC(=O)c1c(Cl)cccc1Cl | – | inactive |
| CC(C)C(=O)c1ccccc1 | – | inactive |
| O=c1cc[nH]cc1 | – | inactive |
| O=C(C=Cc1ccccc1)OCCCc1ccccc1 | – | inactive |
| CCc1cccc(O)c1 | – | inactive |
| C=CCOCC(O)CO (stereo not given) | – | inactive |
| CC(C)(C)c1cc(CCC(=O)OCCSCCOC(=O)CCc2cc(C(C)(C)C)c(O)c(C(C)(C)C)c2)cc(C(C)(C)C)c1O | – | inactive |
| CC(C)N(c1ccccc1)C(C)C | – | inactive |
| CC(O)CN (stereo not given) | – | inactive |
| CC1(C)[C@H](C=C(Cl)Cl)[C@H]1C(=O)OCc1cccc(Oc2ccccc2)c1 | – | inactive |
| CC(=O)N(C)C | – | inactive |
| CCCC(O)C(CC)CO (stereo not given) | – | inactive |
| C=CC(=O)OCC(CO)(COC(=O)C=C)COC(=O)C=C | 5.67 µM (active) | – |
| CCC(C)COC(=O)CC(C)C (stereo not given) | – | inactive |
| NC(=O)c1cnccn1 | – | inactive |
| CC(C)(O)C(=O)c1ccc(OCCO)cc1 | – | inactive |

| SMILES | AC50 | outcome |
| --- | --- | --- |
| CCCCCCCCCCCCOCCOS(=O)(=O)O | – | inactive |
| C[C@]12CC[C@@H]3c4ccc(O)cc4CC[C@H]3[C@@H]1CC[C@@H]2O | 31.8 µM (active) and 21 µM (active) and 25.8 µM (active) | inactive |
| CC1=CC(C)C(C=O)C(C)C1 (stereo not given) (tested in a mixture with another compound) | – | inactive |
| CCCCCCCCCCO[C@@H]1O[C@H](CO)[C@@H](O)[C@H](O)[C@H]1O | – | inactive |
| CCOC(=O)COC(=O)c1ccccc1C(=O)OCC | – | inactive |
| CCCCC(CC)COCCO (stereo not given) | – | inactive |
| Cc1ccccc1S | 102 µM (active) | – |
| COc1ccc2[nH]cc(CCNC(C)=O)c2c1 | – | inactive |
| CCCCCC1CCC(=O)O1 (stereo not given) | – | inactive |
| CCCC1CCC(=O)CC1 | – | inactive |
| NC(N)=S | – | inactive |
| CCCCCCCCCCCCS | – | inactive |
| CCCC[N+](C)(CCCC)CCCC | – | inactive |
| C=C/C(C)=C/C/C=C(\C)CCC=C(C)C | – | inactive |
| CC1=CCC(=C(C)C)CC1 | – | inactive |
| C=C(C)C(=O)OCCC(C)OC(=O)C(=C)C (stereo not given) | – | inactive |
| CCCCCCCCCCCCCC(=O)OCC | – | inactive |
| c1ccc(OCCOc2ccccc2)cc1 | – | inactive |
| C=C(C)C(=O)OCCOCCOC(=O)C(=C)C | – | inactive |
